# HT1080 IDH1KD tx – qHTS for induction of synthetic lethality in tumor cells producing 2HG: qHTS for the HT-1080-IDH1KD cell line. HT-1080 IDH1 knockdown viability, ATP luminescence, 48 h. Potency, µM (doses to about 46.1 µM), for the others: top-dose activity, negative = toxicity, hits mostly cytotoxic. actives 2% (n = 360,000). AID 686971, 2013;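 also: 0% = DMSO wells and -100% = cell-free medium wells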
#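 Using the IDH1-knockdown HT-1080 line run in the same batch and compound series as the NT line, viability after 48 h at 37 °C was determined by CellTiter-Glo luminescence and expressed as % activity.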
# TDP1 cell noCPT – qHTS for Inhibitors of human tyrosyl-DNA phosphodiesterase 1 (TDP1): qHTS in cells in absence of CPT | DT40 Tdp1-/- hTDP1 cells, no CPT, ATP luminescence, 48 h | Potency, µM (titrated, usually from 46.2 µM), inactives show top-dose activity change, negative = growth inhibition, most hits filed as inhibitors | actives 15% (n = 420,000) | AID 686978, 2013; also: nearly all actives have a fitted effect of over 55% in size
#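 No-CPT arm: Tdp1-/-;hTDP1 DT40 cells (400/well) plus compounds, incubated ≥48 hr at 37 °C. Readout CellTiter-Glo luminescence.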
# HT1080NT lethal – qHTS for induction of synthetic lethality in tumor cells producing 2HG: qHTS for the HT-1080-NT fibrosarcoma cell line; HT-1080-NT fibrosarcoma viability, CellTiter-Glo ATP luminescence, 48 h; Potency, µM (top dose mostly 46.1 µM), for inactives: top-dose activity, negative = less viability, usual class: cytotoxic; actives 1.6% (n = 360,000);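 also: NT is the 2HG producing partner of a matched IDH1 knockdown line; 0% = DMSO-treated cells and -100% = media-only wells without cells; nearly all actives have a fitted effect of over 55% in size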
#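 HT-1080-NT fibrosarcoma cells (2HG-overproducing), 750 cells/well in RPMI with 5% FBS, dosed after 2 h and incubated 48 h at 37C. CellTiter-Glo luminescence normalized to DMSO and no-cell wells; concentration-response curves fitted and classed.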
# KB-V1 cytotox – qHTS assay for MDR1-selective chemotherapeutics: Primary screen using the drug-selected MDR subline cells KB-V1; actives 3.4% (n = 400,000); KB-V1 MDR cells viability, CellTiter-Glo, 72 h; Potency, µM (top dose mostly 46.1 µM), most hits filed as cytotoxic; also: nearly all actives have a fitted effect of over 60% in size
#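 qHTS viability screen in drug-selected KB-V1 MDR cells: 72 h compound treatment at 37 degrees C, ATP luminescence end point.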
# TDP1 cell CPT – qHTS for Inhibitors of human tyrosyl-DNA phosphodiesterase 1 (TDP1): qHTS in cells in presence of CPT; Potency, µM (doses to about 46.2 µM), without a hit: at the top dose activity change, negative = growth inhibition, most hits filed as inhibitors; chicken DT40 Tdp1-/-;hTDP1 cells + 20 nM CPT, ATP luminescence, 48 h; actives 12% (n = 420,000); also: nearly all actives have a fitted effect of over 55% in size
#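 Chicken DT40 Tdp1-/- cells stably complemented with human TDP1 were seeded at 400 cells/well in medium containing 20 nM camptothecin, exposed to pin-transferred compounds, and grown at 37 °C for at least 48 hr. Viability was read as ATP luminescence.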
# KB-3-1 cytotox – qHTS assay for MDR1-selective chemotherapeutics: Primary screen using the parental adenocarcinoma cell KB-3-1 | KB-3-1 viability, CellTiter-Glo ATP luminescence, 72 h | Potency, µM (doses to about 46.1 µM), hits mostly cytotoxic | actives 1.4% (n = 400,000); also: nearly all actives have a fitted effect of over 60% in size
#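 Parental KB-3-1 adenocarcinoma cells in phenol-red-free DMEM with 10% FBS were pin-treated with compounds at several concentrations, incubated 72 h at 37 °C, and viability read by CellTiter-Glo luminescence; concentration-effect curves were fitted after normalization.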
# * hit, by the source's call; i = inactive; ? = inconclusive; nt = not tested or not shown; [ ] = dose if it differs, or a comment. Compounds with a hit are over-represented: about 19% of the library has one in this group of screens. Calls follow the shape of the dose curve; as a rule, active = well fitted curve in the direction sought with a large enough effect; inconclusive = small, poorly fitted or top-dose-only effect, or another doubt; inactive = no such curve, though single readings can be large; an effect the other way counts as inactive or inconclusive. Unless noted, % is scaled to controls: 0 for no effect and ±100 for the full control effect; potency is read from the fitted curve at half-maximal effect.
SMILES,HT1080 IDH1KD tx,TDP1 cell noCPT,HT1080NT lethal,KB-V1 cytotox,TDP1 cell CPT,KB-3-1 cytotox
Cc1ccc2c(c1C)NC(=O)C2(O)CC(=O)c1ccc2c(c1)OCO2 (centres undefined),-7%,-11%,-6%,?,-17%,i
COc1ccc(S(=O)(=O)N(CC(=O)Nc2ccc(S(=O)(=O)N3CCOCC3)cc2)c2ccccc2)cc1,-15%,0.16µM*,-11%,5.2µM*,-68%,?
CCCCN(C(C)=O)c1c(CC)nc2ccc(C(=O)NCCOc3ccc(OC)cc3)cn12,-17%,13µM*,-11%,i,?,i
CCN(CC)CCn1c(SCC(=O)Nc2cccc(OC)c2)nc2c(sc3ccccc32)c1=O,?,4.6µM*,?,i,18µM*,i
CC(=O)Nc1c(-c2ccc(Cl)cc2)c(=O)c2ccccc2n1C,6%,-3%,-2%,i,10%,i
CC(C)NC(=O)c1sc2ncccc2c1-n1cccc1,nt,2.6µM*,nt,i,?,i
CCCCCCCCC[n+]1cccc2c3ccccc3ccc21,10µM*,0.46µM*,7.3µM*,?,0.58µM*,?
CC1CCCCN1C(=O)c1cccc(NC(=O)c2ccccc2)c1 (centres undefined),11%,-23%,15%,i,-2%,i
O=C(c1ccco1)N1CCN(C(=O)c2cc(-c3ccncc3)nc3ccc(Br)cc23)CC1,-1%[9.24 µM],9.2µM*,-1%,?,21µM*,i
COc1ccc(C(=O)N(Cc2ccco2)Cc2cccs2)c(OC)c1,nt,?,nt,i,?,i
CCOc1cc(C(=O)NC2CCCCCCC2)cc(OCC)c1OCC,11%,?,14%,i,-15%,i
Cc1ccc(-n2ncc3c(NCc4cccnc4)ncnc32)c(C)c1,-30%,5.2µM*,-1%,?,16µM*,?
Cc1cc(C(=O)Nc2nc3c(s2)CCCC3)no1,11%,4%,0%,16µM*,-4%,i
CN(C)c1ccc(Cl)c(NC(N)=S)c1,6%,-27%,1%,i,-28%,i
CCOC(=O)CNC=C(C(=O)OCC)C(=O)OCC,11%,1%,-3%,i,-5%,i
CCCOc1ccc(C2c3c(-c4ccccc4O)n[nH]c3C(=O)N2CCCOCC)cc1OCC (centres undefined),nt,?,nt,?,23µM*,i
COC(=O)Sc1nc(N2CCOCC2)c2c(c1C#N)CC(C)(C)OC2,0%,?,-6%,i,26µM*,i
C1=Nc2ccccc2CN1c1ccccc1,5%,?,6%,i,-4%,i
CC(C)(C)NCC(O)COc1ccccc1C(C)(C)C (centres undefined),?,?,-27%,i,?,i
COc1ccc(-c2c(C)nn3c(N4CCOCC4)cc(C)nc23)cc1OC,3%,1%,-15%,i,2%,i
CCOC(=O)c1c(C)[nH]c(C)c1S(=O)(=O)NCC(=O)NCc1cccc(Br)c1,nt,-23%,nt,i,-22%,i
COc1ccc(S(=O)(=O)CCC(=O)N2CCN(c3ccc([N+](=O)[O-])cc3)CC2)cc1,-1%,3.7µM*,-5%,?,10µM*,i
Cc1nn(C)cc1S(=O)(=O)NCc1ccc2c(c1)OCO2,5%,15%,13%,i,8%,i
Cc1ccc(Nc2ncnc3c2cnn3-c2ccc(C)cc2)cc1,nt,?,nt,i,-18%,i
CCCCN(CCCC)C(=O)CN(C)S(=O)(=O)c1ccc2c(c1)c(=O)n(C)c(=O)n2C,nt,?,nt,i,23µM*,i
SMILES,HT1080 IDH1KD tx,TDP1 cell noCPT,HT1080NT lethal,KB-V1 cytotox,TDP1 cell CPT,KB-3-1 cytotox
CNc1cc(-c2ccccc2C(F)(F)F)ncn1,nt,1%,nt,nt,-2%,nt
c1ccc(C2=Nc3c(ccc4ccccc34)C(c3ccncc3)=NN2)cc1,21µM*,21µM*,?,?,8.2µM*,?
COCc1c(C(=O)N2CCN(c3ncccn3)CC2)oc2ccccc12,4%,?,0%,i,15µM*,i
CC(=O)c1nnn(-c2cccc(C#N)c2)c1C,-3%,-1%,16%,i,16%,i
O=C(NCc1ccco1)c1cc2n(n1)C(C(F)(F)F)CC(c1ccc(Cl)c(Cl)c1)N2 (centres undefined),-16%,?,-19%,i,?,i
COc1ccc(Nc2ncc3c(n2)CC(c2ccc(C)cc2)CC3=O)cc1 (centres undefined),-15%,8.2µM*,-1%,?,?,i
CCOC(=O)[C@@H]1[C@H]2COc3cc(OC)ccc3[C@H]2N2C(=O)N(c3ccc(C)cc3)C(=O)[C@]12C,10%,-52%,0%,i,-33%,i
COc1ccccc1CNC(=O)C1CCN(S(=O)(=O)c2ccc(N3CCCC3=O)cc2)CC1,0%,?,17%,i,-29%,i
COc1ccccc1/C=C/C=N/N1CCN(Cc2ccccc2)CC1,19%,-28%,22%,i,12%,i
COc1ccccc1-c1cc(C(=O)NC(C)c2ccccc2)no1 (centres undefined),?,-19%,23%,21µM*,?,i
OC(c1ccc(F)cc1)c1nc(-c2ccc(F)c(Cl)c2)cs1 (centres undefined),?,?,?,i,?,i
Cc1c(C(=O)NCc2ccccc2Cl)sc2ncnc(NCC3CCCO3)c12 (centres undefined),nt,-7%,nt,nt,-4%[9.04 µM],nt
COc1ccccc1OCC(=O)Nc1ccccc1C(=O)NCc1cccnc1,10%,-27%,0%,i,-28%,i
COc1ccc(Cl)cc1NC(=O)C1CCCN(c2ncnc3c2nc2n3CCCCC2)C1 (centres undefined),13%,8.2µM*,3%,i,8.2µM*,i
COc1ccc(CCNC(=O)c2cc(=O)c3cc(C)cc(C)c3o2)cc1OC,nt,23µM*,nt,i,21µM*,?
C=CCC(=O)NC1CCCc2c1cnn2-c1cc(F)cc(F)c1 (centres undefined),4%,-6%,15%,i,-17%,i
COc1cc(-c2nc3ccc4ccccc4c3c3c2CCC3)cc(OC)c1O,?,16µM*,?,?,21µM*,?

# Bioassay records as filed in PubChem BioAssay.
